Screens deposited in PubChem by The Scripps Research Institute Molecular Screening Center.
The list is not random: actives were taken first. Their share in the collection is about 2.8%.
KLK7 zymogen act: proKLK7 zymogen activators, primary screen, biochemical, fluorescence intensity. 370,000 compounds, 0.9% hits. Kallikrein-7 (Homo sapiens), P49862. AID 652039, 2013. purified proKLK7, EDANS-DABCYL substrate fluorescence; 100% is mature enzyme control, 0% vehicle. activation, % at 7 µM;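 active = activation above the mean of all tested compounds plus 3 SD, computed per campaign excluding outliers beyond control limits, cut at about 13% in these data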
Target sequence (P49862 whole entry, looked up): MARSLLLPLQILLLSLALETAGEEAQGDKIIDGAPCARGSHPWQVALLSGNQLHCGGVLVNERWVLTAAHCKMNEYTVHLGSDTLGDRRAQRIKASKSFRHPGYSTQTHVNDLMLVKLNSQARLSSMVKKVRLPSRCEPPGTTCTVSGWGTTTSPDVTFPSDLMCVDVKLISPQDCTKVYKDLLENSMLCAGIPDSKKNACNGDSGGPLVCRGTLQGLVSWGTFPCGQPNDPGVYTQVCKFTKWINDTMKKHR
SMARCA2 act: SMARCA2 (BRM) function activators, primary screen, cell-based, luminescence, high throughput | activation, % at 9.1 µM | AID 652017, 2013 | 370,000 compounds, 1% hits | MG213 cells, MMTV-luciferase reporter, dexamethasone, overnight; in the data active = activation above about 7.8%
MsrA act: bovine MsrA enzyme activators, primary screen, biochemical, absorbance, HTS. Methionine sulfoxide reductase A (Bos taurus). activation, % at 10.6 µM. purified bovine MsrA, absorbance read-out. 360,000 compounds, 0.3% hits; in the data active = activation above about 7.5%
MsrA inh: bovine MsrA enzyme inhibitors, primary screen, biochemical, absorbance, HTS; 360,000 compounds, 0.75% hits; Methionine sulfoxide reductase A (Bos taurus); purified bovine MsrA, absorbance read-out; inhibition, % at 15.5 µM
MsrA inh confirm: bovine MsrA inhibitors, retest, confirmation, biochemical, absorbance, HTS; inhibition, % at 15.5 µM; purified bovine MsrA, absorbance read-out; shares compounds with MsrA inh; AID 651822, 2012; 2,300 compounds, 41% hits;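 note: coupled to thioredoxin reductase with NADPH and selenocystamine and DMSO as substrate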
Numbers stand for hits; i = inactive; nt = no result given. Cut-off read from the data, not from the text of the source, unless noted: active = inhibition above about 4.5%; inactive = the rest.

SMILES | KLK7 zymogen act | SMARCA2 act | MsrA act | MsrA inh | MsrA inh confirm
CC[C@]12c3[nH]c4cc(-c5ccco5)ccc4c3CCN1C(=O)[C@@H](CC(=O)NCC13CC4CC(CC(C4)C1)C3)C[C@@H]2C(=O)N1CCN(C(=O)C2CC2)CC1 | i | i | i | i | nt
O=C(/C=C(\Nc1ccc(Cl)c(C(F)(F)F)c1)c1ccccc1)c1ccccc1 | i | i | nt | i | nt
Cc1ccc(C(=O)N/N=C/c2cccnc2)cc1Cl | i | i | i | i | nt
COc1ccc(S[C@]2(C(=O)N3CCN(c4ncccn4)CC3)CC(=O)N(C(=O)Nc3ccc(C)c(Cl)c3)[C@@H]2c2ccc(OC)cc2)cc1 | i | i | nt | nt | nt
Cc1ccc(-c2noc(CN3CCOCC3)n2)cc1 | i | i | i | i | nt
C=CCN(CC#Cc1cccnc1)Cc1ccc(OC)cc1OC | i | i | nt | nt | nt
CCOC(=O)CC[C@H]1CC[C@]2(CCCN(S(=O)(=O)c3ccccc3)C2)O1 | i | i | nt | nt | nt
CSCCCNC(=O)C1CCN(S(=O)(=O)c2ccc3[nH]c(=O)oc3c2)CC1 | i | i | nt | nt | nt
NC(=O)N\N=C/C=C/C=C/c1ccc(F)cc1 | i | i | i | 5.2 | i
O=[N+]([O-])c1cc(/C=N/Nc2nc3ccccc3[nH]2)c(O)cc1O | i | i | nt | 5.7 | 5.0
O=C1Nc2ccc(S(=O)(=O)N3CCCC3)c3cccc1c23 | i | i | i | i | nt
Cc1cc(C(=O)N/N=C/C=C/c2cccc([N+](=O)[O-])c2)n[nH]1 | i | i | i | 5.9 | i
COc1ccc(/C=C(/C#N)C(=O)Nc2ccccc2C)cc1C(=O)O | i | i | i | 5.6 | i
COC(=O)/C(=C/c1c[nH]c2ccccc12)NC(C)=O | i | i | i | i | nt
N#C/C(=C\c1cccs1)C(=O)N1CCOCC1 | i | i | i | i | nt
COc1ccc(-c2cc(C(=O)N3CCC3)c3ccccc3n2)cc1OC | i | i | i | 5.4 | i
CC(=O)Nc1cccc(-c2ccnc3c2CC(C)(C(=O)Nc2cccc(Oc4ccccc4)c2)O3)c1 (configuration not stated) | i | i | i | i | nt
Cc1cc[n+](-c2[nH]c(=O)sc2/C=N/N=C(\[O-])c2ccccc2)cc1 | i | i | i | 5.0 | i
Cc1cc(/C=C(\C#N)C(=O)O)c(C)n1CC(C)C | i | i | i | 7.2 | i
Cc1nc2cc(-c3ccccc3)nn2c(C)c1CCC(=O)NCc1ccco1 | i | i | i | i | nt
Cn1c(-c2ccco2)n[nH]c1=S | i | i | i | i | nt
CCCCC1Cc2[nH]c(=S)[nH]c(=O)c2C(c2cccc3ccccc23)O1 (configuration not stated) | i | i | i | i | nt
CC1(C)CC(=O)C(C=Nc2ccc(O)cc2)=C(O)C1 | i | i | i | 5.4 | i
N#Cc1ccc(CSc2nnc(NC(=O)c3ccc(=O)[nH]c3)s2)cc1 | i | i | i | 6.0 | i
O=C(/C=C/c1cccs1)Nc1ccncc1 | i | i | i | 5.9 | 5.3
SMILES | KLK7 zymogen act | SMARCA2 act | MsrA act | MsrA inh | MsrA inh confirm
O=c1n(Cc2ccccc2)c(O)c2n1Cc1ccccc1N=C2c1ccc(C(F)(F)F)cc1 | i | i | i | i | nt
O=C(O)CC/C(=N\Nc1ccc(S(=O)(=O)N2CCOCC2)cc1[N+](=O)[O-])c1cccs1 | i | i | i | 4.9 | 4.7
Oc1ccc(C=NN=Cc2ccco2)c(O)c1 | i | i | i | 4.9 | 5.4
COc1ccc(C=O)cc1-c1cc(C(C)=O)c2n(c1=O)CCC2 | i | i | nt | nt | nt
Cc1cc(C)c[n+](-c2[nH]c(=O)sc2/C=N/N=C(\N)[S-])c1 | i | i | i | 5.4 | 5.5
COc1cc(NCCCCC(C)N)c2nccc(C)c2c1 (configuration not stated) | i | i | i | i | nt
CCOC(=O)c1sc(C)c2c(=O)n(CC)nnc12 | i | i | i | 5.7 | i
Cc1ccc(CSc2nnc(-c3ccccc3)n2Cc2ccco2)cc1 | i | i | nt | nt | nt
CCc1c(C)c(C#N)c2nc3ccccc3n2c1N(C)C | i | i | i | i | nt
CC(=O)c1ccc(N2CCN(S(=O)(=O)c3c(C(=O)N4CCCCC4)c(C)n(C)c3C)CC2)cc1 | i | i | i | i | nt
CC(C)=CCOc1ccc2c(C)c(CCC(=O)N3C[C@H]4C[C@@H](C3)c3cccc(=O)n3C4)c(=O)oc2c1C | i | i | i | i | nt
COc1ccc(NC(C)c2ccccc2)cc1 (configuration not stated) | i | i | i | i | nt
CCOc1cc(/C=N/Nc2ncnc(Cl)c2N)ccc1O | i | i | i | 4.9 | 6.0
CC(NC(=O)Cc1cccs1)c1ccc2c(c1)OCO2 (configuration not stated) | i | i | i | i | nt
O=C(O)c1ccc(-c2ccc(-c3ccccc3)cc2)s1 | nt | nt | i | nt | nt
NC(=S)N/N=C/c1ccc(-c2cccc([N+](=O)[O-])c2)o1 | i | i | i | 5.1 | 7.6
Cc1cc(Br)c2nc(-c3cccc(Br)c3)c(Cc3cccc(Cl)c3)n2c1 | i | i | nt | i | nt
Cc1cc(/C=C(\C#N)C(=O)O)c(C)n1CCC(C)C | i | i | i | i | nt
CC1CC(C)(C)CC2(C1)NC(=O)N(CC(=O)Nc1cc(C(F)(F)F)ccc1N1CCCCC1)C2=O (configuration not stated) | i | i | i | i | nt
CN(C)CCNc1ncnc2c1ncn2[C@H]1CN(Cc2ccco2)C[C@@H](CO)O1 | nt | nt | i | nt | nt
O=C(Nc1ccc(C(=O)O)cc1)/C(=C\c1ccc2c(c1)OCO2)NC(=O)c1ccco1 | i | i | i | 7.4 | 5.0
O=C1c2cccc(Cl)c2C(=O)c2c1cccc2N1CCCC1 | i | i | i | 9.4 | i
CC(C)(/C=N/O)/[N+]([O-])=C/c1ccco1 | i | i | i | i | nt
NC(=N\N=Cc1ccco1)/C(N)=N/N=Cc1ccco1 | i | i | i | 4.8 | 6.4
Cn1cccc1C(=O)N1CCN(S(=O)(=O)c2ccc(Br)s2)CC1 | i | i | nt | nt | nt
SMILES | KLK7 zymogen act | SMARCA2 act | MsrA act | MsrA inh | MsrA inh confirm
Cc1cc(/C=C(/C#N)c2nc3ccccc3[nH]2)c(C)n1-c1cc(C(=O)O)cc(C(=O)O)c1 | i | i | i | 4.9 | i
CC(/C=N/NC(=O)c1nnn(-c2nonc2N)c1C(C)C)=C\c1ccco1 | i | i | i | 4.9 | 5.8
COc1ccccc1NS(=O)(=O)c1cc(NC(=O)c2ccncc2)ccc1N1CCOCC1 | i | i | i | i | nt
CN(C(=O)NC1CCCCC1)[C@H]1C[C@H]2c3[nH]c4ccccc4c3CCN2C(=O)[C@H]1CO | i | i | i | i | nt
Cn1c(=O)c2c(nc(N/N=C/c3cccs3)n2C)n(C)c1=O | i | i | i | 4.9 | 5.7
CC(C)(C)c1cc(-c2ccco2)c(C#N)c(SCC#N)n1 | i | i | i | 9.2 | 5.2
O=C(Nc1nc(-c2nc3ccccc3s2)cs1)c1ccc(S(=O)(=O)N2CCOCC2)cc1 | i | i | i | 5.0 | i
CCOC(=O)N1CCC(Nc2c(-c3ccccc3)c(=O)c2=O)CC1 | i | i | i | i | nt
COc1cc(C)nc(N(Cc2ccccc2)S(=O)(=O)c2ccccc2)n1 | i | i | i | 5.6 | i
